Results filed as inconclusive are left out. Active and inactive are the calls of the source. Unless noted, calls follow the shape of the dose curve; as a rule, active = well fitted curve in the direction sought with a large enough effect; inconclusive = small, poorly fitted or top-dose-only effect, or another doubt; inactive = no such curve, though single readings can be large; an effect the other way counts as inactive or inconclusive.
What was measured:
[1] = molecular target: Luciferin 4-monooxygenase (Photinus pyralis) (UniProt P08659); assay: Biochemical firefly luciferase enzyme assay for NPC (AID 624030);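 also: purified P. pyralis luciferase at 10 nM with luciferin and ATP substrate; 0% = DMSO and -100% = full luciferase inhibition by PTC124 control; nearly all actives have a fitted effect of over 70% in size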
Chain of Luciferin 4-monooxygenase (Photinus pyralis) (P08659 whole entry, looked up): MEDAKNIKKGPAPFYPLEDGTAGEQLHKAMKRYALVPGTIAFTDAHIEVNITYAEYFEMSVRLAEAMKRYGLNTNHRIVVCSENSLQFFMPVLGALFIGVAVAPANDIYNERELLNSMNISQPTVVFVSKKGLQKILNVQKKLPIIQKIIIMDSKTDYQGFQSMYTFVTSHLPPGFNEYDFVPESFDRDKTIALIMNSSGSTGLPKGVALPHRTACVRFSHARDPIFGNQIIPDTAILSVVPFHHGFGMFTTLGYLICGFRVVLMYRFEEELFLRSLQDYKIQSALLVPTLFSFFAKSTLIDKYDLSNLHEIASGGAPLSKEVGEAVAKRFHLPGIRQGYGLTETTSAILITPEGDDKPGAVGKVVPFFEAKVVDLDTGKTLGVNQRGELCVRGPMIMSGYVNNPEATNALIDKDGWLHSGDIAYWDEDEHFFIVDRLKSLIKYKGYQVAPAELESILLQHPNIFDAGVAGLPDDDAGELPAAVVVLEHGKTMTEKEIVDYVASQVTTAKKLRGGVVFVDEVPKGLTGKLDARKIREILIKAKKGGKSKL
Procedure, shortened: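 Counter-screen for direct inhibition of the luciferase enzyme by approved-drug library compounds, run at 10 nM enzyme in 50 mM Tris acetate (final). Luminescence was read within 5 min of enzyme-buffer addition and normalized to PTC124 versus DMSO (0%).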

[2] = P-glycoprotein substrates identified in KB-8-5-11 adenocarcinoma cell line, qHTS therapeutic library screen (AID 1346987); also: nearly all actives have a fitted effect of over 65% in size; also: potency is read from the fitted curve at half-maximal effect
Procedure, shortened: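 Luminescence from CellTiter-Glo, read 5 min after addition, quantified survival of KB-8-5-11 (P-gp-overexpressing) cells exposed to compounds for 72 h. AC50 was derived from concentration-response curves.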

KB-3-1 = assay: Cytotoxic Profiling of Annotated Libraries Using Quantitative High-Throughput Screening (AID 1296008); conditions: Five cell lines viability, CellTiter-Glo ATP luminescence, 48-72 h; max response: stronger effect = lower value; also: nearly all actives have a fitted effect of over 60% in size; also: potency is read from the fitted curve at half-maximal effect; as to max response: % is scaled to controls: 0 for no effect and ±100 for the full control effect
Procedure, shortened: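 Compounds were pin-transferred onto cells and incubated 48 or 72 hr at 37 degree Celsius, 95% humidity. CellTiter-Glo was added, plates sat 10 min at room temperature, then ATP-coupled luminescence was imaged as the viability read-out.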

astro = assay: Drug repurposing screens with cells derived from glioblastoma tumor samples (AID 1345199); conditions: viability, ATP luminescence, 48 h; series mostly up to 45.9 µM; also: nearly all actives have a fitted effect of over 40% in size; also: potency is read from the fitted curve at half-maximal effect
Procedure, shortened: (§1)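 Primary testing used CD133+ neurospheres from four GBM patients, seven concentrations, 48 h exposure and ATP-based viability; confirmation added three slower-growing patient lines.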

[3] = qHTS Assay for Identifying Gametocytocidal Compounds (AID 743244);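 also: % is scaled to controls: 0 for no effect and ±100 for the full control effect; actives lower the fluorescent signal which means gametocytes are killed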; conditions: P. falciparum 3D7 stage III-V gametocytes, alamarBlue, 72 h; max response: stronger effect = lower value
Procedure, shortened: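 P. falciparum 3D7 stage III–V gametocytes (20,000 cells/well) were exposed to compounds for 72 h at 37 °C, 5% CO2. AlamarBlue was then added for 24 h; decreased resorufin fluorescence (Ex 525/Em 598 nm) indicated loss of viability.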

[4] = Drug repurposing screens with cells derived from glioblastoma tumor samples (AID 1345199); conditions: GBM patient neurospheres viability, ATP luminescence, 48 h; Potency: tumour line A; series mostly up to 45.9 µM; also: nearly all actives have a fitted effect of over 40% in size; also: potency is read from the fitted curve at half-maximal effect
Procedure, shortened: as §1

[5] = Confirmation and Secondary Assay for Modulators of Hemoglobin Beta Chain Splicing at IVS2 654 locus (AID 910); also: % of control where 0% means no effect
Procedure, shortened: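 HeLa cells stably carrying EGFP interrupted by mutant beta-globin IVS2-654 intron (CMV-driven) were treated with compound for 2 days at 37C; corrected splicing was scored as total peak GFP intensity per well (488 nm excitation, 500-520 nm emission).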

[6] = Confirmation and Secondary Assay for Modulators of Hemoglobin Beta Chain Splicing at IVS2 705 locus (AID 930);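 also: HeLa cells stably expressing the EGFP-705 splicing reporter; GFP fluorescence per well restored by corrected splicing of the IVS2-705 intron in EGFP; % of control where 0% means no effect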
Procedure, shortened: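 Read-out: total peak GFP fluorescence per well (488 nm excitation, 500-520 nm emission) by laser-scanning cytometry. Cells: HeLa EGFP-705 splicing reporter, 2 days compound exposure in Optimem/2% FCS.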

[7] = qHTS Assay for Lipid Storage Modulators (AID 1519; calls by dose curve; as to activity change, negative = inhibition: % is scaled to controls: 0 for no effect and ±100 for the full control effect); conditions: Drosophila S3 cells, BODIPY lipid droplet/cell ratio, laser cytometry, cells loaded with oleic acid
Procedure, shortened: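 Cells seeded at 5,000 per well were treated with compounds over a concentration series and loaded with oleic acid (400 uM, as added). Lipid droplet fluorescence (488 nm excitation, 500-530 nm channel) was read by laser-scanning cytometry and normalized to 20 uM Triacsin C.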

[8] = molecular target: Ubiquitin carboxyl-terminal hydrolase 1 (Homo sapiens) (UniProt O94782); assay: Inhibitors of USP1/UAF1: Pilot qHTS (AID 504865);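 also: rhodamine fluorescence freed from ubiquitin-rhodamine substrate followed over time; top concentration of the series differs between compounds; % is scaled to controls: 0 for no effect and ±100 for the full control effect; nearly all actives have a fitted effect of over 35% in size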
Chain of Ubiquitin carboxyl-terminal hydrolase 1 (Homo sapiens) (O94782 whole entry, looked up): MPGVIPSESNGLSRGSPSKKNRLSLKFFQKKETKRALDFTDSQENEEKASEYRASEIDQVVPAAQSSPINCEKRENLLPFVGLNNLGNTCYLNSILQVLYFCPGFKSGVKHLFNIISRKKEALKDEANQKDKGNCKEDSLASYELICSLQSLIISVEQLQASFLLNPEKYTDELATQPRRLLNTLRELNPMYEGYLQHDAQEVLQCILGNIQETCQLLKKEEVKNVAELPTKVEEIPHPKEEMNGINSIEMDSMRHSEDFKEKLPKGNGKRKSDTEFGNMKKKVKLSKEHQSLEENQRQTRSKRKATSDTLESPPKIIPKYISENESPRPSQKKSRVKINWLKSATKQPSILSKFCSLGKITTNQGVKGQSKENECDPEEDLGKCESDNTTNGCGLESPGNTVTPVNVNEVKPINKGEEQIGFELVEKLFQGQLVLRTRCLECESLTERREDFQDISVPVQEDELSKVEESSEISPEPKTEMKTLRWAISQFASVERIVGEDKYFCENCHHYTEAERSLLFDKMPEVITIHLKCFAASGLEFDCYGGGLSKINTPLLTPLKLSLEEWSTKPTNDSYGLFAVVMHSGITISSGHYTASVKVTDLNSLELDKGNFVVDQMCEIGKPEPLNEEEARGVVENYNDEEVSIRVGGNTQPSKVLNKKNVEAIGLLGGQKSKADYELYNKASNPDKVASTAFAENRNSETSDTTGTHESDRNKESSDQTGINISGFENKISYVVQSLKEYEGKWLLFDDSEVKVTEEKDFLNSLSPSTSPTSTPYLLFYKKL
Procedure, shortened: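 USP1/UAF1 complex (1nM) preincubated with compound 15 min at room temperature, then Ub-Rho substrate (150nM final) added. Fluorescence read kinetically at 480/540 nm, 6 reads every 60 seconds. Buffer: 50mM HEPES pH 7.8, 0.5mM EDTA, 0.1 mg/ml BSA, 1mM TCEP, 0.01% Tween-20.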

CCCSc1cc(OC)c(CCN)cc1OC
inactive: Potency [1]
active: Potency [2] 20 µM | Potency (KB-3-1) 17.8 µM | Potency (astro) 31.6 µM

CC(N)Cc1ccc2c(c1)OCO2 (stereo not given)
inactive: Potency [1] | max response [3] -8.54% | Potency [2] | max response (KB-3-1) -15.3% | Potency [4] | Potency (astro)

CCN(CC)/[N+]([O-])=N/O
inactive: Potency [5] | outcome [6] | activity change, negative = inhibition ([7]; at 57.5 µM (top of the series)) 8.09% | Potency [8] | Potency [1] | max response (KB-3-1) -8.01% | Potency [4] | Potency (astro)
-4.74%: max response ([7]; measured here: lipid channel max response)
-15%: max response ([7]; measured here: cell count channel max response)

CN1CCN=C(c2ccccc2)c2cc(Cl)ccc21
inactive: Potency [1] | max response [3] 0.139% | Potency [2] | max response (KB-3-1) 8.16% | Potency (astro)

Source: PubChem BioAssay (NCATS)
